# Screening data from PubChem BioAssay.
# p53null 39C kill – selectivity test: cytotoxicity in p53 null cells, nonpermissive temperature. H1299 p53-null (neo) cells, 39C, ATPlite viability, 24 h. Potency, µM (top dose mostly 46.1 µM), inactives show at the highest dose activity, negative = cell killing, actives largely listed as cytotoxic. 55,000 compounds, 0.97% hits. AID 904;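 note: 0% = DMSO only and -100% = full killing by 100 µM tamoxifen; nearly all actives have a fitted effect of over 50% in size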
#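 Concentration-response (up to 46 uM) was run for 24 h at the nonpermissive 39C on H1299-p53A138V or H1299-neo cells. ATP content was measured with ATPlite luminescence. AC50 values were Hill-modeled after normalizing between DMSO and 100 uM tamoxifen killing.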
# pS6 MEF inh – inhibitors of mTORC1 signaling in Tsc2-/- p53-/- MEF cells | Tsc2-/- p53-/- MEF, phospho-rpS6 immunofluorescence/PI, 24 h | Potency, µM (top dose mostly 38.3 µM), inactives show at the highest dose activity change, negative = inhibition, hits mostly inhibitors | 44,000 compounds, 0.78% hits | AID 493208;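 note: plate controls were DMSO for no effect and rapamycin for full effect; nearly all actives have a fitted effect of over 50% in size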
#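 Tsc2-/-, p53-/- MEFs (empty-vector stable line) in DMEM + 10% FBS were treated with compounds 24 h at 37 degree Celsius, fixed, and immunostained for phospho-rpS6 (Alexa-488) with propidium iodide counterstain. Laser-scanning cytometry gave % positive cells, normalized against 7.5 nM rapamycin and DMSO.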
# SKOV3 invasion – blocks SKOV3ip1 adhesion and invasion in omental model; SKOV3ip1-GFP adhesion/invasion on 3D omental model, fluorescence; Potency, µM (top dose mostly 45.8 µM), without a hit: top-dose activity change, negative = inhibition, actives largely listed as inhibitors; 46,000 compounds, 0.1% hits;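 note: plate controls were DMSO wells for no effect and tomatine positive control wells for full effect; nearly all actives have a fitted effect of over 65% in size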
#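 Primary human omental fibroblast/mesothelial 3D culture pre-formed 48 h. SKOV3ip1-GFP cells added with compounds (0.36-46 umol/L), incubated 2 h RT/16 h 37 C, fixed; GFP cells quantified at 488/509 nm.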
# S16 F2sN tox – cytotoxicity in S16 Pmp22-F2sN Schwann cells. AID 1508642. Potency, µM (titrated, usually from 57.5 µM), for the others: top-dose activity change, negative = cytotoxicity, actives largely listed as cytotoxic. 43,000 compounds, 0.48% hits. S16 Pmp22-F2sN Schwann cells viability, CellTiter-Glo, 24 h; note: nearly all actives have a fitted effect of over 65% in size
#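 Rat S16 Schwann reporter line, 24 h treatment with library compounds delivered at 23 nL per well. Cell viability by CellTiter-Glo luminescence.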
# p53null 32C tox – kills p53 null cells at the permissive temperature; H1299-neo p53 null cells, ATP luminescence, 24 h, 32C; Potency, µM (highest dose often 46.1 µM), without a hit: at the highest dose activity change, negative = cytotoxicity, usual class: cytotoxic; 55,000 compounds, 0.62% hits; AID 903;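 note: 0% = DMSO only and -100% = full killing by 100 µM tamoxifen; nearly all actives have a fitted effect of over 55% in size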
#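 Overnight 37C seeding (600 cells/well) of H1299-neo preceded a 24 hr, 32C exposure to compounds up to 46 uM. ATP levels, read by luminescence after 20 min at RT, indicated surviving cells.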
# PMP22 txn prim – modulates PMP22 transcription in S16 Schwann cells; S16 Pmp22-F2sN Schwann cells (luciferase reporters placed in the Pmp22 gene), FLuc/NLuc coincidence luminescence, 24 h; Potency, µM (doses to about 57.5 µM), for the others: top-dose activity change, negative = inhibition, most hits filed as inhibitors; 43,000 compounds, 2% hits; AID 1508649; active = clear falling dose curves in both reporters; inconclusive = both reporters move, but less clearly or upward; inactive = either reporter flat; the % is the NLuc reporter signal
#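 Luminescent read-out of sequential FLuc and NLuc signals from a reporter embedded in the Pmp22 3' UTR of S16 Schwann cells, taken after 24 h compound exposure at 37C; compounds reducing both signals score as inhibitors of expression.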
# * marks the source's active call; other numbers are inactive results; i = inactive; u = inconclusive; x = no result shown; [ ] = remark or other dose. An excerpt weighted towards active compounds, which were near 3.1% of everything screened. Unless noted, calls come from the whole dose curve; as a rule, active = well fitted curve in the direction sought with a large enough effect; inconclusive = small, poorly fitted or top-dose-only effect, or another doubt; inactive = no such curve, though single readings can be large; an effect the other way counts as inactive or inconclusive. Unless noted, % is set by controls: 0 for no effect and ±100 for the full control effect; potency is the fitted concentration of half-maximal effect.
SMILES,p53null 39C kill,pS6 MEF inh,SKOV3 invasion,S16 F2sN tox,p53null 32C tox,PMP22 txn prim
COc1ccc(NC(=O)Cn2c(=O)n(CCCC(=O)NCc3ccccc3OC)c(=O)c3ccccc32)cc1Cl,-20.1%,u,i,20.7%,0.0%,u
Cc1cc(Nc2cc(NC(=O)c3c(Cl)cccc3Cl)ccn2)nc(N)n1,x,x,44.6%,x,x,x
CC1CCCN(C(=O)c2cc3ccc4cccnc4c3[nH]2)C1 (stereo unspecified),2µM*,-8.2%,-18.0%,-11.6%,1µM*,-14.6%
Cc1ccc(O)c(NC(=O)c2noc3c2CCCCC3)c1,12.6µM*,-14.0%,i,-4.9%,12.6µM*,u
CCOC(=O)N1CCN(Cc2nc3cc(NC(=O)c4ccc(OC)cc4)ccc3n2C(C)C)CC1,7.2%,u,-17.1%,-18.8%,-11.1%,u
COc1cc(CNc2ccc(O)cc2)cc(Br)c1OCc1ccccc1F,x,x,x,x,-23.4%,x
COc1ccc(-c2noc(CSc3nnc(C)n3-c3ccc(C)cc3)n2)cc1,-7.5%,-14.8%,1.5%,u,-9.1%,u
O=C(Nc1ccccc1F)c1nc(S(=O)(=O)Cc2ccccc2F)ncc1Cl,u,1.17µM*,3.16µM*,6.31µM*,-11.2%,u
CCc1ccc(C(=O)c2cn(CC(=O)Nc3ccc4c(c3)OCO4)c3ccc(Cl)cc3c2=O)cc1,u,u,i,-15.8%,-19.7%,u
CCOc1ccc(Cc2cc([C@@H]3O[C@H](CO)[C@@H](O)[C@H](O)[C@@H]3O)ccc2Cl)cc1,x,x,-2.2%,x,x,x
NC(=O)Nc1cc(-c2ccc(CN3CCOCC3)cc2)sc1C(N)=O,x,x,7.9%,x,x,x
O=C(CC1(O)C(=O)Nc2cc(Cl)cc(Cl)c21)c1ccccc1O (stereo unspecified),-11.7%,x,x,x,4.3%,x
COc1ccc(OC)c2sc(N3CCN(C(=O)C(C)(C)C)CC3)nc12,11.2µM*,0.2%,4.8%,0.3%,12.6µM*,-48.6%
Cc1cc(Nc2ncnc3ccc(-c4ccc(CNCCS(C)(=O)=O)o4)cc23)ccc1Oc1ccn2ncnc2c1,x,x,12.7%,x,x,x
CCCS(=O)(=O)c1ncc(Cl)c(C(=O)N2CCN(c3ccc(OC)cc3)CC2)n1,-12.5%,u,i,5.01µM*,u,5.97µM*
O=C(Cn1cnc2onc(-c3ccc(Cl)cc3)c2c1=O)Nc1ccc(F)cc1,-2.9%,-5.4%,-12.5%,-16.8%,9.1%,u
CO[C@H]1/C=C\O[C@@]2(C)Oc3c(C)c(O)c4c(O)c(c5c(nc6cc(C)ccn65)c4c3C2=O)NC(=O)C(C)=CC=C[C@H](C)[C@H](O)[C@@H](C)[C@@H](O)[C@@H](C)[C@H](OC(C)=O)[C@H]1C,x,x,-15.4%,x,x,x
O=C1c2ccccc2-[n+]2ccc3c([nH]c4ccccc43)c21,x,x,2.35µM*,x,x,x
Cc1ccc(S(=O)(=O)C(CNC(=O)C(=O)NCCc2ccc(Cl)cc2)c2ccco2)cc1 (stereo unspecified),-11.9%,-0.5%,24.6%,-28.6%,1.2%,-56.7%
Cc1ccc(C(=O)Nc2cc3cc(Cl)ccc3oc2=O)cc1,-24.6%,5.3%,i,-6.2%,12.5%,6.5µM*
Cc1c(-c2nc(-c3ccccc3F)no2)nnn1-c1cc(F)ccc1F,3.16µM*,-3.8%,2.0%,0.3%,u,u
COc1cc(C(=O)Nc2ccc3nc4n(c(=O)c3c2)CCCCC4)cc(OC)c1OC,u,2.0%,2.6%,u,-25.8%,-21.4%
CCOc1ccccc1NC(=O)c1nc(S(=O)(=O)Cc2cccc(C)c2)ncc1Cl,u,u,i,3.16µM*,15.2%,1.68µM*
CCOc1ccc(CNC(=O)CSc2nnc(C)c3c(C)n(-c4ccccc4)nc23)cc1,25.1µM*,-0.1%,-12.7%,10.4%,22.2%,-23.1%
Cc1ccnc(NC(c2cccc(O)c2)c2ccc3ccc(C)nc3c2O)c1 (stereo unspecified),-7.4%,u,-2.7%,-2.5%,-7.8%,u
SMILES,p53null 39C kill,pS6 MEF inh,SKOV3 invasion,S16 F2sN tox,p53null 32C tox,PMP22 txn prim
Cc1cc(C)cc(NC(=O)Cn2c(=O)n(CC(=O)NCCc3ccccc3)c(=O)c3ccccc32)c1,u,-2.7%,0.6%,-3.8%,u,u
O=C(Nc1cccnc1)N1CCC(Cc2cccc(Oc3ccc(C(F)(F)F)cn3)c2)CC1,x,x,-3.7%,x,x,x
CCCCC(=O)OC1=C(C(=O)c2ccccc2)N(CC)S(=O)(=O)c2ccccc21,u,-11.5%,10.0%,-0.3%,-5.8%,-14.5%
Cc1[nH]nc2ccc(-c3cncc(OC[C@@H](N)Cc4ccccc4)c3)cc12,x,x,15.3%,x,x,x
Oc1ccc(NCc2ccccc2OCc2ccccc2)cc1,u,u,5.3%,20µM*,-16.9%,7.27µM*
COCCNC(=O)CSc1nnc(NC(=O)Nc2ccc(C)cc2)s1,2.8%,0.2%,-2.5%,6.3%,12.6µM*,4.4%
COc1cc(C(=O)N(CCCN(C)C)c2nc3c(OC)cccc3s2)cc(OC)c1OC,-19.3%,18.5µM*,0.0%,-1.4%,1.4%,u
CCOC(=O)c1[nH]c2ccccc2c1NC(=O)c1ccccc1OC,15.8µM*,1.6%,u,u,7.2%,u
Cc1cncn1CCc1nc2c3ccccc3nc(SCC(=O)Nc3cccc(Cl)c3)n2n1,u,u,u,28.2µM*,u,u
O=C(C=Cc1ccc(O)cc1)c1ccc(O)cc1O,x,x,0.4%,x,x,x
COc1ccc(S(=O)(=O)N(C(=O)c2ccncc2)c2ccc3oc(C)c(C(C)=O)c3c2)cc1,u,18.5µM*,u,u,1.5%,12.6µM*
CCNc1nc2c(c(=O)n(C)c(=O)n2C)n1Cc1ccc(F)cc1,7.4%,u,-0.5%,u,-2.1%,u
Cc1ccc(C(=O)Nc2nc3ccc(S(C)(=O)=O)cc3s2)o1,10µM*,x,x,x,12.6µM*,x
N=C1SC(=Cc2ccc(-c3ccc4c(c3)C(=O)NC4=O)o2)C(=O)N1c1ccc(Br)cc1,x,x,-17.1%,x,x,x
Cc1ccc(C(Nc2ccccn2)c2ccc3cccnc3c2O)cc1 (stereo unspecified),3.98µM*,-19.1%,-28.0%,31.6µM*,u,u
Oc1ccccc1-c1nc(/C=C/c2ccccc2Cl)no1,10µM*,-5.4%,-13.8%,-2.0%,10µM*,u
CCOC(=O)C=C[C@H](C[C@@H]1CCNC1=O)NC(=O)[C@@H](CC(=O)[C@@H](NC(=O)c1cc(C)on1)C(C)C)Cc1ccc(F)cc1,x,x,-7.0%,x,x,x
